Shown are actives, neighbours in structure and some others; about 19% of the full set was active somewhere.
TDP1 cell noCPT: qHTS for Inhibitors of human tyrosyl-DNA phosphodiesterase 1 (TDP1): qHTS in cells in absence of CPT | DT40 Tdp1-/- hTDP1 cells, no CPT, ATP luminescence, 48 h | Potency, µM (titrated, usually from 46.2 µM), inactives show top-dose activity change, negative = growth inhibition, hits mostly inhibitors | actives 15% (n = 420,000) | AID 686978, 2013; further: potency means the concentration at half of the fitted maximal effect; nearly all actives have a fitted effect of over 55% in size
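DT40 Tdp1-/-;hTDP1 cells, no CPT (DMSO vehicle only), 400 cells/well; compounds pin-transferred; ≥48 hr, 37 °C; CellTiter-Glo 30 min RT dark, luminescence read.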
HT1080 IDH1KD tx: kills HT-1080 cells with IDH1 knockdown. HT-1080 IDH1 knockdown viability, ATP luminescence, 48 h. Potency, µM (doses to about 46.1 µM), without a hit: top-dose activity, negative = toxicity, usual class: cytotoxic. actives 2% (n = 360,000). AID 686971;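 further: potency means the concentration at half of the fitted maximal effect; 0% = DMSO wells and -100% = cell-free medium wells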
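Cytotoxicity counter-line: IDH1KD HT-1080, 48 h, CellTiter-Glo. Curves classed by r2, magnitude and activity.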
TDP1 cell CPT: growth inhibition of DT40 Tdp1-/-;hTDP1 cells with camptothecin (screen for TDP1 inhibitors); chicken DT40 Tdp1-/-;hTDP1 cells + 20 nM CPT, ATP luminescence, 48 h; Potency, µM (highest dose often 46.2 µM), without a hit: at the highest dose activity change, negative = growth inhibition, actives largely listed as inhibitors; actives 12% (n = 420,000); AID 686979; further: potency means the concentration at half of the fitted maximal effect; nearly all actives have a fitted effect of over 55% in size
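Cell growth measured by CellTiter-Glo luminescence after a minimum 48 h, 37 C compound exposure with 20 nM CPT in Tdp1-knockout DT40 cells stably expressing hTDP1, seeded 400/well; qHTS titration format.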
HT1080-NT tox: kills 2HG-producing HT-1080-NT fibrosarcoma cells; HT-1080-NT fibrosarcoma viability, CellTiter-Glo ATP luminescence, 48 h; Potency, µM (series often up to 46.1 µM), inactives show top-dose activity, negative = less viability, usual class: cytotoxic; actives 1.6% (n = 360,000); AID 686970;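 further: NT is the 2HG producing partner of a matched IDH1 knockdown line; potency means the concentration at half of the fitted maximal effect; 0% = DMSO-treated cells and -100% = media-only wells without cells; nearly all actives have a fitted effect of over 55% in size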
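HT-1080-NT; 750 cells/well; 5% FBS RPMI; 48 h compound, 37 degrees C; CellTiter-Glo luminescence; curve fitting and curve-class assignment.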
IL-1B inflam inh: blocks inflammasome-driven IL-1 beta release; activity change, % at 57.5 µM; THP-1 LPS/ATP IL-1B secretion, AlphaLISA, 16 h; active compounds read low; actives 4.7% (n = 360,000); in the data active means activity change below about -50%; inconclusive means mostly about -30% to -49%
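THP-1 cells pretreated 1 hr with compounds (up to 57.5 uM final), then stimulated with LPS (250 ng/mL final) plus ATP (1.25 mM final); secreted IL-1B measured by AlphaLISA after 16 hr, decreased signal indicating inhibition.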
* = called active by the depositor; i = inactive; ? = inconclusive; · = not tested or not shown. Unless noted, the call rests on the fitted dose curve; in most records, active means well fitted curve in the direction sought with a large enough effect; inconclusive means small, poorly fitted or top-dose-only effect, or another doubt; inactive means no such curve, though single readings can be large; an effect the other way counts as inactive or inconclusive. Unless noted, on the % scale 0 is the no-effect control and ±100 the full control effect.

SMILES | TDP1 cell noCPT | HT1080 IDH1KD tx | TDP1 cell CPT | HT1080-NT tox | IL-1B inflam inh
c1ccc(-c2nnc(SCc3nc4ccccc4[nH]3)n2Cc2ccco2)cc1 | -21% | -4% | -18% | -12% | -3
O=C(CN1CCOCC1)Nc1ccc2c(c1)OCCO2 | 33% | 13% | -3% | 19% | 19
C=CCN=C(NC#N)SCc1ccccc1Cl | -22% | -1% | -12% | -5% | -16
Cc1ccccc1-c1nc(SCC(=O)NCc2ccc(F)cc2)c2c(=O)n(C)c(=O)n(C)c2n1 | 6% | · | 5% | · | ·
Cc1ccccc1CS(=O)(=O)CCC(=O)NCCN1CCN(c2cccc(Cl)c2)CC1 | 15µM* | -3% | 23µM* | -1% | ?
C/C(=N\NC(=O)CNC(=O)c1ccccc1F)c1ccco1 | -1% | 14% | 5% | 11% | 14
O=C(O)/C=C/C(=O)Nc1nc(-c2ccc3ccccc3c2)cs1 | -20% | -1% | -12% | 2% | 13
Cc1cc2[nH]cnc2c([N+](=O)[O-])c1C | ? | 2% | 4% | -2% | 20
CCN(CCO)C(=O)c1ccc2nc(Cc3cccc(Cl)c3)oc2c1 | -26% | -6% | 0% | 6% | 20
O=C(c1ccc(Cl)c([N+](=O)[O-])c1)N(Cc1ccc(Cl)cc1)C1CCS(=O)(=O)C1 (stereo not given) | 23µM* | ? | ? | ? | -88*
CC(=O)Oc1cccc(/C=C2\C=C(c3ccc(C)cc3)OC2=O)c1 | ? | 4% | 18µM* | 5% | -9
Cc1cc(OCCCn2ccnc2)ccc1C(C)C | 21µM* | -2% | ? | 5% | -21
CCOC(=O)/C=C1/SCC(=O)N1CC(=O)Nc1ccccc1OC(F)F | -12% | -4% | -9% | 3% | 5
COc1ccc(C(=O)CSc2nnc(CN3CCCCC3)n2-c2ccc(F)cc2)cc1OC | ? | 5% | -15% | 7% | -7
CCc1ccc(OCC(=O)N/N=C(\C)c2ccc3c(c2)OCCO3)cc1 | -6% | 6% | 3% | 3% | 12
Cc1cc(C)c(N2CCN(S(=O)(=O)N3CCCCCC3)CC2)c(C)c1 | 18µM* | ? | ? | ? | -2
Cc1cc(C)nc(Nc2n[nH]c(-c3cccc4ccccc34)n2)n1 | ? | 3% | ? | -1% | -13
N#Cc1c(C#N)c(SSc2c(C#N)c(C#N)c(N)n2-c2ccccc2)n(-c2ccccc2)c1N | 4.6µM* | 6% | 4.6µM* | 12% | -2
C[C@H]1CN([C@@H](C)CO)C(=O)Cc2cc(NC(=O)C3CC3)ccc2O[C@H]1CN(C)Cc1ccc(C(=O)O)cc1 | -3% | 13% | -35% | 11% | -6
CC1=NN(c2nc3ccccc3[nH]2)C(=O)C1Cc1ccccc1 (stereo not given) | 1.3µM* | ? | 1µM* | 2.1µM* | 62
O=C(c1ccc(CS(=O)c2cccc(Cl)c2)o1)N1CCN(c2ccccn2)CC1 (stereo not given) | 9.2µM* | ? | ? | ? | 82
CCOC(=O)c1cc2c(=O)n3ccccc3nc2n(Cc2ccco2)c1=NC(=O)c1ccc(OC)cc1 | 5.2µM* | -12% | 6.5µM* | -2% | 2
O=C(Nc1cccc(NC(=O)c2cccs2)c1)c1ccc([N+](=O)[O-])o1 | 3.7µM* | 23µM* | 3.3µM* | 10µM* | -102*
Cc1cc(OC(C)C(=O)N(Cc2ccco2)C2CCS(=O)(=O)C2)cc(C)c1Cl (stereo not given) | 21µM* | 12% | ? | 0% | -28
CCOC(=O)c1sc(N)c(C(=O)Nc2ccccc2OC)c1C | 2.9µM* | 7.3µM* | 2.9µM* | ? | 15
SMILES | TDP1 cell noCPT | HT1080 IDH1KD tx | TDP1 cell CPT | HT1080-NT tox | IL-1B inflam inh
CCOCCn1c(CN2CCN(c3ccccc3)CC2)nc2c1c(=O)n(C)c(=O)n2C | 16µM* | -4% | 16µM* | -7% | 16
CCc1ccccc1N(C)C(=O)Cn1cnc2sc(C)c(S(=O)(=O)N3CCC(C)CC3)c2c1=O | -2% | · | -20% | · | ·
Cc1ccc(S(=O)(=O)c2cn(CC(=O)Nc3ccc4c(c3)OCO4)c3ccc(C)cc3c2=O)cc1 | -15% | · | 6% | · | ·
Cc1cc(C)c2c(CC(=O)Nc3ccc(F)cc3)coc2c1 | -30% | · | ? | · | ·
CC(Oc1ccccc1Cl)C(=O)Nc1ccccc1C(=O)N1CCOCC1 (stereo not given) | 4% | 13% | -2% | 4% | i
CCOc1nc(C#N)nc(N2CCCCC2)n1 | 15µM* | -11% | 21µM* | -9% | -92*
Cc1cccc(N2CCN(C(=O)c3ccncc3)CC2C)c1 (stereo not given) | -24% | -8% | -24% | 0% | -2
Cc1nc2ccccc2c(=O)n1Cc1ccco1 | -18% | -1% | -5% | 5% | 15
O=C(CSC1=NCCS1)c1ccc(Cl)cc1 | ? | -21% | ? | -24% | -26
CSc1nc(NCC(C)C)c2c3c(sc2n1)CN(C)CC3 | ? | ? | 21µM* | -30% | 3
CC1CCN(C(=O)Cn2c(=O)n(Cc3ccc4c(c3)OCO4)c(=O)c3ccccc32)CC1 | ? | -11% | ? | -7% | -29
COc1ccc(Oc2ncc3nc(CCc4ccccc4)c(=O)n(CCC#N)c3n2)cc1 | 23µM* | · | ? | · | ·
CCOc1ccccc1NC(=O)COC(=O)c1ccccc1SCC(=O)N1CCCC1 | 16µM* | -12% | ? | 0% | 11
COc1cc(O)c(C(CCN2CCCC2)c2ccc(N(C)C)cc2)c(OC)c1 (stereo not given) | 21µM* | -15% | 15µM* | 3% | -13
O=C1C(=O)N(CNc2ccccn2)c2ccccc21 | 1.6µM* | -22% | 2.1µM* | ? | 62
COc1cccc(OC)c1OCCNC[C@@H]1COc2ccccc2O1 | 27µM* | · | 27µM* | · | ·
CCOC(=O)c1cc2c(=O)n3cccc(C)c3nc2n(CC(C)C)c1=NC(=O)c1ccco1 | 21µM* | -16% | ? | 6% | -4
CCOc1ccccc1CNC(=O)c1ccc(Sc2ccc(Cl)cc2)c(NC(C)=O)c1 | ? | 3% | ? | 0% | -3
CC(C)Oc1ccc(CNC(=O)Cn2c(=O)oc3ccccc32)cc1 | 16µM* | -1% | ? | 11% | -4
Cc1ccc(Cn2c(C(=O)O)c(CNC3CCCCC3)c3ccc(C)cc32)cc1 | -15% | · | ? | · | ·

Assay outcomes from PubChem BioAssay.
